# Screens deposited in PubChem BioAssay by The Scripps Research Institute Molecular Screening Center.
# DAX1 inh-1 – inhibitors of DAX1 repression of SF-1 activated StAR promoter | inhibition, % at 6.8 µM | HEK293T StAR-luciferase reporter, SF-1/DAX-1 repression relief | actives 1.1% (n = 370,000);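 active means inhibition above the mean over all tested compounds plus 3 SD, cut at about 3.6% in these data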;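 further: 0% = DAX-1 cells with DMSO and 100% = cells lacking DAX-1 with DMSO; higher inhibition means more luminescence from relief of DAX-1 repression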
# DAX1 inh-2 – inhibitors of human orphan nuclear receptor DAX1 (NR0B1); inhibition, % at 6.75 µM; P51843; AID 504766; HEK293 Gal4-DAX1 luciferase reporter, luminescence; actives 0.99% (n = 340,000);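 active means inhibition above the mean over all tested compounds plus 3 SD, cut at about 4.2% in these data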;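 further: 0% = DAX1-transfected cells with DMSO and 100% = empty-vector control cells with DMSO; inhibition shows as a rise in luminescence from relieved DAX1 repression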
# Target sequence (P51843 207-470 limits assumed): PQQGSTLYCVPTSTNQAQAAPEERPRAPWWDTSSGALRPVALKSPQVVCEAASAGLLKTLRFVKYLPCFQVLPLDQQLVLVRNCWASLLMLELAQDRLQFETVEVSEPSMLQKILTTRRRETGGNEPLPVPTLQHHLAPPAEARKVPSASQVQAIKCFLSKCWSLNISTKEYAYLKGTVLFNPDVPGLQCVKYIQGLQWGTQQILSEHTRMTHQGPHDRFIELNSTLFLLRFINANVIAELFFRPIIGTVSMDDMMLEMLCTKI
# SMARCA2 activ – increases SMARCA2 function in MMTV reporter cells; MG213 cells, MMTV-luciferase reporter, dexamethasone, overnight; activation, % at 9.1 µM; actives 1% (n = 370,000); AID 652017; in the data active means activation above about 7.8%;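 further: 0% = vehicle wells and 100% = reference activator wells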
# hcDAF12 agonist – activates DAF-12 receptor from parasite H. contortus | HEK293 hcDAF-12 lit1-tk-luc reporter, luminescence; 0% DMSO, 100% Δ7-dafachronic acid | activation, % at 6.8 µM | actives 1.4% (n = 370,000) | AID 652067;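 active means activation above the mean of all tested compounds plus 3 SD, cut at about 5.5% in these data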;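 further: 100% = response to 3 µM Δ7-dafachronic acid high control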
# ssDAF12 agonist – activators of S. stercoralis DAF-12 nuclear receptor; AID 652126; activation, % at 6.8 µM; HEK293 ssDAF-12/GRIP1 lit1-tk-luc reporter, luminescence; % of 3 µM dafachronic acid response; actives 1% (n = 370,000);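 active means activation above the mean over all tested compounds plus 3 SD, cut at about 0.9% in these data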;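 further: 0% = DMSO-only wells and 100% = 3 µM delta7-dafachronic acid wells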
# hgDAF-12 ag – agonists of H. glycines DAF-12 nuclear receptor. HEK293 GAL4-hgDAF12 UAS-luciferase reporter, agonist luminescence; normalized to butyrate control. activation, % at 6.8 µM. actives 1.8% (n = 370,000). AID 687014;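 active means activation above a cutoff set at the mean of all screened compounds plus 3 SD, cut at about 10% in these data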;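 further: 0% = DMSO wells and 100% = sodium butyrate wells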
# DAX1 conf – confirmation of human DAX1 (NR0B1) inhibitors | shares compounds with DAX1 inh-1 | HEK293T StAR-promoter luciferase reporter, SF-1/DAX-1 repression | inhibition, % at 6.8 µM | actives 87% (n = 2,400);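 active means inhibition above the average of every tested compound plus 3 SD, cut at about 3.8% in these data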;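 further: 0% = DAX-1 cells with DMSO and 100% = no DAX-1 control cells with DMSO; active compounds raise luminescence by relieving repression of the StAR reporter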
# Target sequence (P51843 whole entry, looked up): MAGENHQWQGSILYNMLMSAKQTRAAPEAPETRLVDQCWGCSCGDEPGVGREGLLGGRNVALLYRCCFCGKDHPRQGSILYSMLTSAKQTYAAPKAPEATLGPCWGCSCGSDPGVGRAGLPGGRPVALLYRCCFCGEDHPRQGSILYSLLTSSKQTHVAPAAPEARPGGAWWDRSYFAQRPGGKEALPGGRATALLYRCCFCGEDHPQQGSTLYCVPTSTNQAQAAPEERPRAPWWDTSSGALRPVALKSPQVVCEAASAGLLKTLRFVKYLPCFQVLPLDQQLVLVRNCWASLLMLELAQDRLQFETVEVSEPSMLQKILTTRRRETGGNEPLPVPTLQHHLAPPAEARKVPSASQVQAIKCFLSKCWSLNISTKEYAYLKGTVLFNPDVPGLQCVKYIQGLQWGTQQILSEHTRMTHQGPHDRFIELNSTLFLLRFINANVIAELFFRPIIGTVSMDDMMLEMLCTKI
# SF1 mutant ctr – nonselective inhibitor or artifact in SF-1 mutant DAX1 counter-screen | AID 652136 | actives 78% (n = 2,400) | inhibition, % at 6.8 µM | HEK293 StAR-luciferase, SF-1 AF2 mutant, luminescence | shares compounds with DAX1 inh-1;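 active means inhibition above the mean of all tested compounds plus 3 SD, cut at about 3% in these data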;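 further: 0% = DAX-1 transfected cells with DMSO and 100% = cells without DAX-1 with DMSO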
# SMARCA2 act conf – confirmation of SMARCA2 (BRM) function activators. activation, % at 9.1 µM. AID 652260. actives 30% (n = 3,500). shares compounds with SMARCA2 activ. MG213 cells, MMTV-luciferase with dexamethasone, luminescence, overnight; MG213 cells expressing E1A, Rb sequestered; DMSO wells 0%, reference activator 100%;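 active means activation above its plate's cutoff, the mean activation of tested wells plus 3 SD, cut at about 7.9% in these data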
# VP16 Luc act – GAL4-VP16 reporter activation counter-screen. shares compounds with SMARCA2 activ. HEK293 GAL4-VP16 pG5luc reporter, luciferase luminescence; scaled: DMSO wells 0%, SAHA wells 100%. activation, % at 9.1 µM. actives 41% (n = 3,500);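 active means activation above the solvent-only control well mean plus 3 SD, averaged across control plates, cut at about 5.2% in these data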
# LXRb hcDAF ctr – LXR-beta agonism as hcDAF-12 counter-screen; shares compounds with hcDAF12 agonist; 3,400 tested, under 10 active; HEK293 Gal4-LXR tk-luc reporter, luminescence, 24 h; normalized: DMSO 0%, positive control 100%; AID 743027; activation, % at 6.8 µM;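 active means mean percent activation of the reporter above a cutoff set as the average over tested compounds plus their standard deviation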
# hcDAF12 ag – hcDAF-12 agonism, confirmation assay. shares compounds with hcDAF12 agonist. HEK293 hcDAF-12 lit1-tk-luc reporter, luminescence; % of Δ7-dafachronic acid response. activation, % at 6.8 µM. actives 61% (n = 3,400);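 active means mean activation across triplicate tests above the threshold derived from the earlier primary screen, cut at about 5.5% in these data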;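 further: 0% = DMSO only wells and 100% = 3 µM Δ7-dafachronic acid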
# hgDAF12 ag – hgDAF-12 agonism, confirmation assay; shares compounds with hgDAF-12 ag; activation, % at 6.8 µM; HEK293 GAL4-hgDAF12 luciferase reporter, agonist mode; percent of butyrate response; actives 80% (n = 3,300);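 active means mean activation over triplicate wells above the hit cutoff derived from the earlier primary screen, cut at about 11% in these data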;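 further: 0% = DMSO low control and 100% = 2 mM sodium butyrate high control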
# LXRb DAF12 ctr – activates human LXR-beta, counter-screen for DAF-12 agonists; shares compounds with hgDAF-12 ag; HEK293 Gal4-LXR luciferase reporter, 24 h; AID 743051; activation, % at 6.8 µM; 3,300 tested, under 10 active;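 active means mean activation of the triplicate above a set limit carried over from the primary screen, none filed active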
# Numbers without * were called inactive; . = no result shown. The list is not random: actives were taken first. Their share in the collection is about 4.8%.
SMILES,DAX1 inh-1,DAX1 inh-2,SMARCA2 activ,hcDAF12 agonist,ssDAF12 agonist,hgDAF-12 ag,DAX1 conf,SF1 mutant ctr,hgDAF12 ag,LXRb DAF12 ctr,others
O=C1C(Cl)=C(N2CCCCCC2)C(=O)N1c1ccccc1,-1,1,-1,-2,-2,0,.,.,.,.,
c1ccc2oc(-c3csc(NCC4CCCO4)n3)cc2c1 (configuration not stated),10*,1,0,4,1.1*,15*,12*,7.0*,15*,1,
CCOC(=O)c1cnc(SCc2ccccc2)nc1N,5.4*,3,8,4,-1,16*,10*,6.6*,16*,1,
COc1cc(-c2cc[n+](C)cc2)ccc1O,0,1,2,0,-1,0,.,.,.,.,
COc1ccc(C2CC(O)(c3ccccc3)Oc3cc(OC)cc(OC)c32)cc1 (configuration not stated),0,1,0,0,-1,1,.,.,.,.,
C#CCOCCOCCOCCNc1nc(N2CCN(C(=O)Cn3cc(CCCCN)nn3)CC2)nc(N2CCN(C(=O)Cn3cc(CCCCN)nn3)CC2)n1,0,-1,-2,-2,-1,3,.,.,.,.,
CN(C)Cc1ccccc1CCc1ccccc1,-1,.,-2,-1,0,3,.,.,.,.,
O=C(c1cc(-c2cccc(O)c2)on1)N1CCCCC1,8.8*,1,6,6.9*,0,22*,14*,7.1*,14*,1,LXRb hcDAF ctr=2;hcDAF12 ag=5
Cc1ccc(NC(=O)c2c(C)nc3ccccn23)cc1C,5.8*,5.6*,2,1,-1,14*,8.9*,6.1*,16*,1,
Cc1ccc(C(=O)C(C)OC(=O)c2ccccc2[N+](=O)[O-])cc1 (configuration not stated),6.1*,1,6,4,0,18*,15*,9.8*,15*,1,
COc1ccccc1C(c1nnnn1C(C)(C)C)N1CCN(Cc2ccncc2)CC1 (configuration not stated),0,-1,0,-1,-1,-1,.,.,.,.,
CCOC(=O)c1cc(C#N)c(SCC(=O)O)[nH]c1=O,1,0,-3,1,-2,1,.,.,.,.,
COc1ccc(-c2csc(Nc3ccccc3)n2)cc1,7.4*,2,2,5,0,21*,13*,8.2*,20*,1,
O=C(Nc1ccc2c(c1)CCC2)c1ccccc1F,6.7*,2,8,15*,1,20*,14*,7.2*,21*,1,LXRb hcDAF ctr=2;hcDAF12 ag=12*
CC(=O)N/N=C(/C)c1ccc(NC(=O)c2csc(C)c2C)cc1,13*,1,7,5.8*,0,17*,9.4*,4.7*,16*,0,
Nc1nc(CSc2ncccn2)nc(Nc2ccccc2)n1,3,2,2,4,0,10,.,.,.,.,
Nc1c(-c2ccccc2)cnc2cc(-c3ccccc3)nn12,6.0*,5.6*,5,2,0.9*,22*,16*,7.7*,26*,1,
C/C(=N\NC(=O)c1cc(O)cc(O)c1)c1ccc(NC(=O)Cc2ccccc2)cc1,3,3,3,3,0,9,.,.,.,.,
Cn1c(=O)c2cc(NC(=S)NCc3ccccc3F)ccc2n1Cc1ccc(F)cc1,-2,.,-2,-3,-1,-4,.,.,.,.,
CCn1cc(S(=O)(=O)CC(=O)Nc2ccc3c(c2)OCCO3)c2ccccc21,-1,0,-4,-3,-1,-3,.,.,.,.,
COc1ccc(S(=O)(=O)N2CCOCC2)cc1C(=O)Nc1cccc(C(=O)NC2CC2)c1,1,3,-3,-2,-1,0,.,.,.,.,
Cc1ccc2ncccc2c1,0,0,-3,-2,0,0,.,.,.,.,
CC(=O)c1ccc(Nc2ccc(-c3ccccc3F)nn2)cc1,4.7*,1,-3,5,1,18*,14*,6.8*,19*,1,
Cc1ccc(-c2cn3cccc(C)c3n2)cc1,9.2*,0,14*,16*,3.8*,15*,17*,7.9*,21*,1,SMARCA2 act conf=4;VP16 Luc act=12*;LXRb hcDAF ctr=2;hcDAF12 ag=17*
Clc1ccccc1Nc1nc2ccccc2o1,9.3*,1,6,11*,1.2*,13*,14*,9.0*,23*,1,LXRb hcDAF ctr=1;hcDAF12 ag=10*
SMILES,DAX1 inh-1,DAX1 inh-2,SMARCA2 activ,hcDAF12 agonist,ssDAF12 agonist,hgDAF-12 ag,DAX1 conf,SF1 mutant ctr,hgDAF12 ag,LXRb DAF12 ctr,others
Cc1ccc([N+](=O)[O-])cc1N=Nc1c(C)[nH]n(C(N)=S)c1=O,0,1,-3,-1,-1,2,.,.,.,.,
O=c1[nH]c(=O)n(C2CC(O)C(CO)O2)cc1Br (configuration not stated),11*,3,-2,6.2*,-1,15*,18*,6.8*,20*,0,
Cc1ccc(-n2c(=O)cc(N3CC(C)CC(C)C3)[nH]c2=O)cc1 (configuration not stated),0,1,-1,-1,-1,-2,.,.,.,.,
O=C(NN=C1CCN(Cc2ccccc2)CC1)c1cc(Br)ccc1O,1,0,0,0,-1,7,.,.,.,.,
Cc1ccc(S(=O)(=O)CC(=O)Nc2ccc(F)c(F)c2F)cc1,0,0,-3,0,-2,-1,.,.,.,.,
CN1CCN(S(=O)(=O)c2ccc(Sc3nc4ccccc4[nH]3)c3nsnc23)CC1,-1,-1,0,0,-1,-2,.,.,.,.,
